An excerpt weighted towards active compounds, which were near 0.49% of everything screened.
Vif-A3G inh – Vif-A3G binding inhibition. HeLa A3G-eYFP + Vif (tagged APOBEC3G with the HIV-1 protein that degrades it), YFP fluorescence, overnight. Potency, µM (doses to about 46.1 µM), without a hit: at the highest dose activity, negative = active, actives largely listed as inhibitors. 410,000 compounds, 0.076% hits. Q9HC16; note: potency is the fitted concentration of half-maximal effect; % is set by controls: 0 for no effect and ±100 for the full control effect; nearly all actives have a fitted effect of over 60% in size
Target sequence (Q9HC16 whole entry, looked up): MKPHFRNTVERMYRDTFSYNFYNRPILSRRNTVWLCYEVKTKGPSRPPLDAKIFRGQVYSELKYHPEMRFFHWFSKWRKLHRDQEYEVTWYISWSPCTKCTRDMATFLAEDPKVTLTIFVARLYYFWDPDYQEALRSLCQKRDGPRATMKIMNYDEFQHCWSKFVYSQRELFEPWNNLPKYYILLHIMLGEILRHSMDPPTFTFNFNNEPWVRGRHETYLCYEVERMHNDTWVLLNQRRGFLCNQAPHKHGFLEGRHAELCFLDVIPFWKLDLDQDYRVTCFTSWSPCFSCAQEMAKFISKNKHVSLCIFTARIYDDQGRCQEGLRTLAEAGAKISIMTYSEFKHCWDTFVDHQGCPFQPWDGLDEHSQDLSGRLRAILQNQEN
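HeLa cells stably expressing Vif and C-terminally eYFP-tagged A3G, seeded overnight at 37 deg C, then exposed to compound by pintool overnight at 37 deg C. Rise in yellow fluorescence (Ex 488/Em 500-530, Acumen) marks blocked Vif-driven A3G degradation.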
IDH1 R132H inh – inhibitors of human mutant IDH1 R132H. O75874. IDH1-R132H enzyme, NADPH consumption, diaphorase/resazurin fluorescence. Potency, µM (titrated, usually from 76.6 µM), for inactives: top-dose activity change, negative = inhibition, hits mostly inhibitors. 390,000 compounds, 0.093% hits; note: potency is the fitted concentration of half-maximal effect; % is set by controls: 0 for no effect and ±100 for the full control effect; nearly all actives have a fitted effect of over 65% in size
Target sequence (O75874 whole entry R132H, stated change not applied): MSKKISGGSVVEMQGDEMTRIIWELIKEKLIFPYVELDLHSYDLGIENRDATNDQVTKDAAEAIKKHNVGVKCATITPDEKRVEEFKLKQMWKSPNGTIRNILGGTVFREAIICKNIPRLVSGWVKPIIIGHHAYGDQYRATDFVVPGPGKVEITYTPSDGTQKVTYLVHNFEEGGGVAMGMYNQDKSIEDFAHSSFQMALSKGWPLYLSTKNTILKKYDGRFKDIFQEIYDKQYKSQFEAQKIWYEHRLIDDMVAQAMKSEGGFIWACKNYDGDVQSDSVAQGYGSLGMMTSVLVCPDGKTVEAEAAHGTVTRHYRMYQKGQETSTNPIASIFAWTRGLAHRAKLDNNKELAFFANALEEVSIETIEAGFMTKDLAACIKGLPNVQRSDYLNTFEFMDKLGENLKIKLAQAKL
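IDH1-R132H (0.5 ug/mL) preincubated 30 min with compound, then NADPH (0.016 mM) and alpha-KG (2 mM) added; 80 min at RT, pH 7.5. Remaining NADPH coupled via diaphorase/resazurin to fluorescence (540/590 nm); concentration-response curves normalized to no-enzyme control.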
Pin1 inhibitor – inhibitors of human Pin1. Q13526. Pin1 FP peptide displacement, HiFluor488, 10 min. Potency, µM (top dose mostly 115 µM), for inactives: top-dose activity, negative = inhibition, usual class: inhibitors. 390,000 compounds, 0.009% hits. AID 504891; active = well fitted inhibition curve with a large enough effect in the polarisation, with a control signal flat, not every such curve was filed as active; inconclusive = small, poorly fitted or top-dose-only effect, or effect the other way, or a change in a side signal; inactive = no such curve, though single readings can be large or run the other way; the % refers to the polarisation; note: potency is the fitted concentration of half-maximal effect; % is set by controls: 0 for no effect and ±100 for the full control effect
Vif-A3F inh – blocks the Vif interaction with APOBEC3F. HeLa A3F-eYFP + Vif (tagged APOBEC3F with the HIV-1 protein that degrades it), YFP fluorescence increase. Potency, µM (highest dose often 46.1 µM), for the others: at the highest dose activity, negative = active. 390,000 compounds, 0.2% hits; note: potency is the fitted concentration of half-maximal effect; % of control where 0% means no effect; nearly all actives have a fitted effect of over 65% in size
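HeLa cells stably expressing Vif plus C-terminally eYFP-tagged A3F were seeded, incubated overnight at 37 deg C, dosed with compound, incubated overnight again at 37 deg C. Yellow fluorescence (Ex 488/Em 500-530) reported blocked Vif-mediated A3F-eYFP degradation.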
Tb PGK inh – T. brucei PGK inhibition | PGK/GAPDH coupled, Kinase-Glo luminescence, 60 min | 380,000 compounds, 0.043% hits | P07378 | Potency, µM (doses to about 57.5 µM), inactives show at the highest dose activity change, negative = inhibition, hits mostly inhibitors; note: potency is the fitted concentration of half-maximal effect; % is set by controls: 0 for no effect and ±100 for the full control effect; nearly all actives have a fitted effect of over 60% in size
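Recombinant glycosomal PGK reaction used 1,3-bisphosphoglycerate generated in-well by GAPDH (100nM final) in 100mM TEA pH 7.6, 5mM MgCl2, 0.01% Tween-20. After 60 minutes at room temperature, ATP was read by Kinase-Glo Plus luminescence end-point.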
LDHA inh – LDHA (human) enzyme inhibition; P00338; purified LDHA, NADH/diaphorase-resazurin fluorescence; stronger effect = lower value; activity change, % (values are at about 110 or 230 µM); 480,000 compounds, 0.15% hits; AID 1347041; in the data active = activity change below about -30%; inconclusive = mostly about -25% to -30%;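 note: plate controls were DMSO wells for no effect and wells without enzyme for full effect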
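LDH5 2 nM; NADH 0.06 mM, pyruvate 0.2 mM; 200 mM Tris pH 7.4, EDTA, Tween-20; 5 min RT. Detection: diaphorase 0.133 mg/mL + resazurin 37 µM, fluorescence ex540/em590 at 0 and 20 min; normalized to enzyme-free and DMSO wells.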
Numbers without * were called inactive; i = inactive; ? = inconclusive; . = no result shown; ! = repeats disagree. Unless noted, calls come from the whole dose curve; as a rule, active = well fitted curve in the direction sought with a large enough effect; inconclusive = small, poorly fitted or top-dose-only effect, or another doubt; inactive = no such curve, though single readings can be large; an effect the other way counts as inactive or inconclusive.

SMILES | Vif-A3G inh | IDH1 R132H inh | Pin1 inhibitor | Vif-A3F inh | Tb PGK inh | LDHA inh
O=C(N/N=C/c1ccc([N+](=O)[O-])o1)c1cc2c(ccc3ccccc32)o1 | ? | 0.2% | ? | 7.94µM* | ? | -3.9
O=C(O)c1ccccc1NS(=O)(=O)c1cccc(-n2sc3ccccc3c2=O)c1 | 3.1% | -10.6% | 5.3% | 6.2% | -3.0% | -70.7*
CCNc1sc(C(C)=O)c(N)c1C#N | . | . | . | . | . | -34.9*
CCOC(=O)CC(=O)CSc1nc2c(sc(=S)n2-c2ccc(OCC)cc2)c(=O)[nH]1 | 6.6% | 6.4% | 2.8% | 9.0% | 2.3% | 9.6
C#CCOc1ccc2ccccc2c1C=O | . | . | . | . | . | 8.4
COc1ccc(C)cc1Nc1n[n+](-c2ccccc2)c(-c2ccc(NC(C)=O)cc2)s1 | 0.8% | 8.8% | 5.8% | -7.3% | i | 3.4
CCN(CC(=O)Nc1ccccc1SC)Cc1nc2ccccc2c(=O)[nH]1 | -5.2% | 11.7% | -1.8% | ? | 8.2% | -9.8
CCCCCC(=O)Nc1cccc(C2=NOC3(C2)C[C@@H](C(N)=O)N(C(=O)c2cc([N+](=O)[O-])cc([N+](=O)[O-])c2)C3)c1 (some centres not stated) | 4.8% | -5.1% | 1.0% | -0.1% | -13.4% | 6.7
CCCCC(=O)Nc1ccc(C(=O)NNC(=O)CCc2ccccc2)cc1 | 0.6% | 3.8% | 12.2% | -0.4% | -0.2% | -13.5
Cc1cc2c(cc1C)NC(CC(=O)Nc1cccc(C)c1C)C(=O)N2 (configuration not stated) | -15.0% | 0.1% | 0.5% | -4.7% | -3.0% | 4.0
O=C(/C=C/c1cnc2ccccc2n1)NCc1cccnc1 | . | . | . | . | . | 2.0
Cc1cc(/C=C2\SC(=S)N(Cc3ccco3)C2=O)c(C)n1-c1cccnc1 | 5.62µM* | 4.3% | ? | 11.2µM* | -0.2% | 0.0
CCC(=O)NCc1ccc(-c2nc3ccccc3s2)cc1 | . | . | . | . | . | -31.2*
Brc1cccc[n+]1CCCC[n+]1ccccc1Br | 0.6% | . | . | . | . | -61.6*
Cc1ccc(OCc2nc(C)c(C(=O)Nc3ccc(C)cc3C)s2)cc1 | . | . | . | . | . | -7.6
Nc1c(C(=O)Nc2ccc(S(=O)(=O)N3CCCC3)cc2)sc2nc3ccc(OC(F)(F)F)cc3cc12 | ? | 5.2% | ? | 22.4µM* | -13.2% | -7.1
CCOc1ccc(NC(=O)CCCn2c(=O)c3cccn3c3ccccc32)cc1 | . | . | . | . | . | -31.2*
COc1ccccc1CNC(=O)c1ccc(Nc2nc3ccccc3n3nnnc23)cc1 | -27.8% | -12.4% | 14.2% | 22.4µM* | -0.4% | -6.2
CNC(=S)N/N=C(\C)c1ccc(N2CCOCC2)cc1 | -1.5% | -6.1% | 12.0% | ? | -1.3% | -3.7
COc1ccc2c(COC(=O)c3cccc4ccccc34)cc(=O)oc2c1 | . | . | . | . | . | -0.4
Cc1ccc(-c2nc3ncccc3o2)cc1NC(=O)c1ccc([N+](=O)[O-])o1 | 0.0% | 4.8% | -0.9% | 22.4µM* | 1.8% | -4.6
O=C(CCS(=O)(=O)c1ccc(Br)cc1)NCc1ccco1 | 1.7% | 4.7% | -2.6% | -2.9% | 12.6µM* | 0.3
CCCCC#Cc1ccc(C(=O)NNC(=O)Nc2ccccc2)o1 | -0.2% | 1.9% | 0.4% | 14.1% | -4.7% | -39.2*
COc1ccc(CNC(=O)C(=O)Nc2ccc(C)cc2C)cc1 | . | . | . | . | . | -30.8*
Cn1cc(/C=C2\SC(=S)N(NC(=O)c3cccc(Cl)c3)C2=O)c2ccccc21 | ? | 6.1% | ? | 7.94µM* | -0.3% | -0.6
SMILES | Vif-A3G inh | IDH1 R132H inh | Pin1 inhibitor | Vif-A3F inh | Tb PGK inh | LDHA inh
O=C(O)c1ccccc1CSc1nc2ccccc2n1Cc1ccccc1C(=O)O | -3.6% | -6.1% | -8.4% | 7.7% | -0.6% | -32.1*
O=[N+]([O-])c1cc([N+](=O)[O-])c2oc(-c3ccccc3)c(Br)c2c1O | -27.6% | -12.2% | . | -14.6% | -21.4% | -68.2*
CCOC(=O)/C(C)=C1\NC(C)(C)Cc2ccccc21 | -0.9% | -8.9% | 28.5% | -7.3% | 11.0% | -105.5*
CC(=O)c1cccc(OCC(=O)N(C)CC(=O)NCc2ccco2)c1 | -4.2% | 0.9% | . | -8.1% | 14.1µM* | 1.6
COc1cc(O)c(C(C)=O)c(CC(=O)O)c1 | 2.0% | -7.0% | . | -0.7% | 15.8µM* | 11.8
CCc1ccc(C(=O)c2cnc3cc(OC)c(OC)cc3c2N2CCOCC2)cc1 | . | . | . | . | . | 5.7
CCSc1nnc(-c2ccncc2)o1 | -0.5% | -5.6% | -1.2% | 0.2% | -4.3% | -5.3
O=C1CCc2cc(C(=O)OC3CCOC3=O)ccc2N1 (configuration not stated) | . | . | . | . | . | 4.6
C(=C\c1ccc2ccccc2n1)/c1ccc2ccccc2n1 | -9.6% | . | . | . | . | .
CCn1c(CNC(=O)c2ccc(OC)cc2)nnc1SCC(=O)c1ccc(Br)cc1 | . | . | . | . | . | -8.4
Cc1cc(C)n(C(=O)C2CCCN2S(=O)(=O)c2ccc(Cl)cc2)n1 (configuration not stated) | -1.6% | -1.9% | 3.4% | 2.4% | -2.6% | -5.2
CC(=O)N=c1nc(-c2ccccc2)n(-c2ccccc2)s1 | -0.7% | . | 5.1% | . | . | -32.0*
Cc1sc(-c2ccsc2)nc1-c1ccc(F)c(F)c1 | . | . | . | . | . | 3.2
CC(C)C(=O)/C(C#N)=C\c1cc2ccccc2nc1N1CCOCC1 | . | . | . | . | . | 2.8
COC(=O)C1=COC(C)C2CN3CCc4c([nH]c5cc(OC)c(OC)cc45)C3CC12 (configuration not stated) | -11.6% | -16.7% | ? | 8.91µM* | i | -8.9
COc1cc(/C=C2\C(=N)N3N=CSC3=NC2=O)cc(Br)c1OC(=O)c1ccco1 | ? | 8.1% | 34.0% | 22.4µM* | . | -0.8
CCOC(=O)C1=C(O)C(=O)N(c2ccccc2)C1c1ccccc1F (configuration not stated) | . | . | . | . | . | -1.9
COc1cc2cccc(OC)c(=O)c2c(O)c1OC | -0.5% | 2.7% | -0.9% | 8.7% | i | 6.4

Bioassay records (PubChem)
